Reference: PubChem BioAssay (NCATS)
Inconclusive results are not listed. Values without a mark were called inactive. The call rests on the fitted dose curve; in most records, active means well fitted inhibition curve with a large enough effect in the signal ratio, with a control signal flat (not every such curve was filed as active); inconclusive means small, poorly fitted or top-dose-only effect, or effect the other way, or a change in a side signal; inactive means flat fitted curve, though single readings scatter; the % refers to the signal ratio.

target: Thyroid hormone receptor beta (Homo sapiens) (UniProt P10828); assay: qHTS assay for small molecule antagonists of thyroid hormone receptor beta signaling (AID 588547); conditions: TR-UAS-bla HEK293, beta-lactamase ratio, antagonist mode, 18 h;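 further: cells stimulated with 0.4 nM T3 agonist during compound exposure; series mostly up to about 77 µM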
Text: NIH Chemical Genomics Center [NCGC] U.S. Environmental Protection Agency [EPA] National Institutes of Environmental Health Sciences [NIEHS] National Toxicology Program [NTP] NCGC Assay Overview Thyroid hormone receptor (TR) belongs to nuclear hormone receptor superfamily. There are two subtypes for TR: TR-alpha and TR-beta. TR-beta plays a major role in regulating plasma cholesterol levels and it mediates the biological activities of thyroid hormone. Screening environmental chemicals on TR-beta signaling will provide important information for the mechanism of compound action.
NCGC Assay Protocol Summary Using a beta-lactamase reporter-gene under control of the TR response element, a cell-based assay [GeneBLAzer TR-UAS-bla-GripTite assay developed by Invitrogen] was used to measure TR-beta signaling in antagonist mode. TR-UAS-bla-GripTite HEK 293 cells were used with assay medium containing 2% charcoal/dextran FBS, 0.1 mM NEAA and 1 mM sodium pyruvate. The assay was performed in clear bottom black Greiner 1536-well plates. Library compounds were measured for their ability to inhibit the reporter gene activity. Compounds were screened in a titration series in 1536-well format. The fluorescence intensity (405 nm excitation, 460/530 nm emission) was measured using an EnVision plate reader. […] Concentration-response titration points for each compound were fitted to the Hill equation yielding concentrations of half-maximal inhibition (IC50) and maximal response (efficacy) values. qHTS protocol for TR-beta beta-lactamase assay in antagonist mode [Step] [Parameter] [Value] [Description] 1. Reagent; 5 uL; 2500 cells/well 2. Incubation; 37 C for 4 hrs 3. Compounds; 23 nL; 0.59 nM to 92 uM 4. Controls (DMSO); 23 nL 5. Agonist (Stimulator); 1uL; T3 at 0.4nM (final) concentrations 6. Incubation; 37 C for 18 hrs 7. Detection reagent; 1 uL of CCF4-dye 8. Incubation; RT for 2 hrs 9. Detection; Fluorescence; Envision plate reader
On the % scale 0 is the no-effect control and ±100 the full control effect.

Sequence of Thyroid hormone receptor beta (Homo sapiens) (P10828 whole entry, looked up): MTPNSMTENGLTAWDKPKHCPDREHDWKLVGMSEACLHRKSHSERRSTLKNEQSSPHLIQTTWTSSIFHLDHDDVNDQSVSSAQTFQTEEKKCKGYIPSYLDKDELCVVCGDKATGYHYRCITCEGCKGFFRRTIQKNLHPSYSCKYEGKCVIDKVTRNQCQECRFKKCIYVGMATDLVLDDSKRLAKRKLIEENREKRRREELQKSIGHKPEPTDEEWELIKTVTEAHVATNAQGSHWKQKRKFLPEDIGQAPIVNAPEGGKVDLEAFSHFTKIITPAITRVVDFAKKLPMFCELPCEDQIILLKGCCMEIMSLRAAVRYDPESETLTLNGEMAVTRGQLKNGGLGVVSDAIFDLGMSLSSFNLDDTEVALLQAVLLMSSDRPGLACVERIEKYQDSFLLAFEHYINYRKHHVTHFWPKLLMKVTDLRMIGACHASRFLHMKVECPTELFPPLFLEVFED

Q: `C=C(C)OC(C)=O` was tested. Which activity change % (negative = inhibition) did it give?
A: 24.9%

Q: For `Cc1cscn1`, which activity change % (negative = inhibition) is on record?
A: 9.8%

Q: How did the activity change % (negative = inhibition) turn out when `CC(=C/C=C/C(C)=C/C=C/C=C(C)/C=C/C=C(C)/C=C/C(=O)O)/C=C/C(=O)O` was run?
A: -8.7%

Q: For `NC(=O)CCCCC(N)=O`, which activity change % (negative = inhibition) is on record?
A: 2%

Q: With `Cc1ccccc1C(N)=O` as the molecule, how does the activity change % (negative = inhibition) read?
A: -3.78%

Q: For `Nc1cccc2c(=O)[nH][nH]c(=O)c12`, which activity change % (negative = inhibition) is on record?
A: -3.76%

Q: Which activity change % (negative = inhibition) does the source give for `O=[N+]([O-])c1ccc(NCCO)c(OCCO)c1` here?
A: -13.2%

Q: `CC#N` was tested. Which activity change % (negative = inhibition) did it give?
A: 12.3%

Q: Which activity change % (negative = inhibition) does the source give for `Oc1c(Cl)ccc(Cl)c1Cl` here?
A: 13.7%

Q: For `Nc1nc2ccccc2[nH]1`, which activity change % (negative = inhibition) is on record?
A: 16%

Q: How did the activity change % (negative = inhibition) turn out when `CCOC(=O)C(C)C(C)=O` (stereo not given) was run?
A: 2.26%

Q: For `CCOc1cc(OCC)c(C(C)=O)cc1OCC`, which activity change % (negative = inhibition) is on record?
A: -7.72%

Q: `Cc1cccc(C(=O)O)c1` was tested. Which activity change % (negative = inhibition) did it give?
A: 2.36%

Q: `C=C(C)C(=O)OCC(C)C` was tested. Which activity change % (negative = inhibition) did it give?
A: 1.27%

Q: Which activity change % (negative = inhibition) does the source give for `ON=C1CCCCC1` here?
A: 8.44%

Q: `COc1cccc(N)c1` was tested. Which activity change % (negative = inhibition) did it give?
A: -9.05%

Q: How did the activity change % (negative = inhibition) turn out when `Cc1cc(C)c(N)cc1C` was run?
A: -8.09%

Q: With `c1ccc2n[nH]nc2c1` as the molecule, how does the activity change % (negative = inhibition) read?
A: -7.43%

Q: `CC(C)=C1CCC(C)CC1=O` (stereo not given) was tested. Which activity change % (negative = inhibition) did it give?
A: -6.39%

Q: With `CCCCCO` as the molecule, how does the activity change % (negative = inhibition) read?
A: 2.41%

Q: Which activity change % (negative = inhibition) does the source give for `FB(F)F` here?
A: 15.2%

Q: `COCCOC(=O)c1ccccc1C(=O)OCCOC` was tested. Which activity change % (negative = inhibition) did it give?
A: 7.4%

Q: How did the activity change % (negative = inhibition) turn out when `CC(C)c1ccccc1` was run?
A: 6.43%

Q: How did the activity change % (negative = inhibition) turn out when `Nc1cccc(S(=O)(=O)O)c1` was run?
A: -28.7%

Q: With `C=Cc1ccccn1` as the molecule, how does the activity change % (negative = inhibition) read?
A: -28.4%

Q: With `BrC(Br)C(Br)Br` as the molecule, how does the activity change % (negative = inhibition) read?
A: 0.66%

Q: With `CCCCCCCCN` as the molecule, how does the activity change % (negative = inhibition) read?
A: 5.95%

Q: Which activity change % (negative = inhibition) does the source give for `O=[N+]([O-])c1ccc2nc[nH]c2c1` here?
A: 5.36%

Q: Which activity change % (negative = inhibition) does the source give for `C=Cc1ccc(C=C)cc1` here?
A: -18.2%

Q: Which activity change % (negative = inhibition) does the source give for `CC(C)CO` here?
A: -17.4%

Q: With `CC(CCl)OC(C)CCl` (stereo not given) as the molecule, how does the activity change % (negative = inhibition) read?
A: -2.31%

Q: For `CC(=O)c1cccc([N+](=O)[O-])c1`, which activity change % (negative = inhibition) is on record?
A: 10.7%

Q: Which activity change % (negative = inhibition) does the source give for `CCCCC(CC)CO` (stereo not given) here?
A: -6.25%

Q: `O=Cc1ccc(C(=O)O)cc1` was tested. Which activity change % (negative = inhibition) did it give?
A: 7.45%

Q: How did the activity change % (negative = inhibition) turn out when `OC1CCCC1` was run?
A: 8.64%

Q: For `CCCCCCCN`, which activity change % (negative = inhibition) is on record?
A: 3.05%

Q: Which activity change % (negative = inhibition) does the source give for `Nc1c(Cl)cc(Cl)cc1Cl` here?
A: 14.8%

Q: Which activity change % (negative = inhibition) does the source give for `CN(C)c1cccc(O)c1` here?
A: 5.73%

Q: For `CCCOCC(C)O` (stereo not given), which activity change % (negative = inhibition) is on record?
A: 0.569%

Q: How did the activity change % (negative = inhibition) turn out when `Cc1cc(C2(c3cc(C)c(O)cc3C)OS(=O)(=O)c3ccccc32)c(C)cc1O` was run?
A: -15%
